Columns and labels:
[1] = target: T1, Ephrin type-B receptor 2 (Homo sapiens) (UniProt P29323); details: at 1 µM
T1 sequence (whole entry): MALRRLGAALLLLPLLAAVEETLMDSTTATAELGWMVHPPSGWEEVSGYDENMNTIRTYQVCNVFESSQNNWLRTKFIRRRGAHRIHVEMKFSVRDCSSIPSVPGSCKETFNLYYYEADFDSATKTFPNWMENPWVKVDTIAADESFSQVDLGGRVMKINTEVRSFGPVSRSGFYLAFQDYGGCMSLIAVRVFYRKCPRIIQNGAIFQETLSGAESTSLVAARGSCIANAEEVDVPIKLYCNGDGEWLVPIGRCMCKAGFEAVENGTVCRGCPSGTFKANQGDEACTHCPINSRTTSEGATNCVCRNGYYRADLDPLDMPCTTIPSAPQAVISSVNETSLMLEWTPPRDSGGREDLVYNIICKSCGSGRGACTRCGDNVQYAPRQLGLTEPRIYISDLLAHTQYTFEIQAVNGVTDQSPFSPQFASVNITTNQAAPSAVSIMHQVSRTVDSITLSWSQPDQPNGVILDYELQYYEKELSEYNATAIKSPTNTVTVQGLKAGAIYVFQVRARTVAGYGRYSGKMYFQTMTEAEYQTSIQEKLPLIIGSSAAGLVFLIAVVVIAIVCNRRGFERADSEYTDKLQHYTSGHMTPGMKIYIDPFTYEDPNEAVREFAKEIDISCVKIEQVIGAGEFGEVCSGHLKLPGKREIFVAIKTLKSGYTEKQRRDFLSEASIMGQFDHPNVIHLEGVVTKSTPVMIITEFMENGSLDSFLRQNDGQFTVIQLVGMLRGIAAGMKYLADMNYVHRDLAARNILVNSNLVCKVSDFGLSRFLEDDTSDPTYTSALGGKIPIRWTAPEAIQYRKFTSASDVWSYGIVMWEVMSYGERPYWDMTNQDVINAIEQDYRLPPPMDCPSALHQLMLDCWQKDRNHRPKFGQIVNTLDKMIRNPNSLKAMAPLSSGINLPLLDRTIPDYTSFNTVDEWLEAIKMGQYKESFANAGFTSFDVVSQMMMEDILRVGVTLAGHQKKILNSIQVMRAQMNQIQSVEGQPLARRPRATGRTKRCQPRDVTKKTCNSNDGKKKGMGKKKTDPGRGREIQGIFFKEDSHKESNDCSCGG

[2] = target: T2, Ephrin type-B receptor 3 (Homo sapiens) (UniProt P54753); details: at 0.1 µM
T2 sequence (whole entry): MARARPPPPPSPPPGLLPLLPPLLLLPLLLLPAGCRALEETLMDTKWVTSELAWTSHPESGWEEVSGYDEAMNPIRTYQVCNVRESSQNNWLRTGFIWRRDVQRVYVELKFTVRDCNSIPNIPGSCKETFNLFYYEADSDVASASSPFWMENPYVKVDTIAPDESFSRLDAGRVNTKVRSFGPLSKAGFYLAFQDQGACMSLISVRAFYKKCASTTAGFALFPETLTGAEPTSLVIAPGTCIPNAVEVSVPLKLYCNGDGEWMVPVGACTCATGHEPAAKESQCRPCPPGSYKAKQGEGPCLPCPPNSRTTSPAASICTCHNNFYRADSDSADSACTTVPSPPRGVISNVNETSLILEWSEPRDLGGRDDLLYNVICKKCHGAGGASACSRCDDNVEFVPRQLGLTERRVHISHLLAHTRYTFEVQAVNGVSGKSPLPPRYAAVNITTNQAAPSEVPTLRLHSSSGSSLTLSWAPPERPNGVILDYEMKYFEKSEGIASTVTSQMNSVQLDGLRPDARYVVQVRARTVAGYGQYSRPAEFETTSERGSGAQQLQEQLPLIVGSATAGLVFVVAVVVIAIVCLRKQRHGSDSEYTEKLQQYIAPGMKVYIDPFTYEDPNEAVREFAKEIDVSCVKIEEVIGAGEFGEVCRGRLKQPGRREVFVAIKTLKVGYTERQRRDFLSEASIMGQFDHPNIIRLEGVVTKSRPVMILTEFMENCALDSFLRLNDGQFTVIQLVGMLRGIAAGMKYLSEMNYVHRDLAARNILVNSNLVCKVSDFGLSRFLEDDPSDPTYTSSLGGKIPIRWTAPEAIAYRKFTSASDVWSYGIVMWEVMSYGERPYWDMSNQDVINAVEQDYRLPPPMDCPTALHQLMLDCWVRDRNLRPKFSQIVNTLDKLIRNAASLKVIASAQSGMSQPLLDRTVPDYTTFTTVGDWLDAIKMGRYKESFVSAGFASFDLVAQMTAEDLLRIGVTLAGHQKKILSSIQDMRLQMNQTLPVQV

[3] = target: T2, Ephrin type-B receptor 3 (Homo sapiens); details: at 1 µM
[4] = target: T3, Ephrin type-B receptor 4 (Homo sapiens) (UniProt P54760); details: at 0.1 µM
T3 sequence (whole entry): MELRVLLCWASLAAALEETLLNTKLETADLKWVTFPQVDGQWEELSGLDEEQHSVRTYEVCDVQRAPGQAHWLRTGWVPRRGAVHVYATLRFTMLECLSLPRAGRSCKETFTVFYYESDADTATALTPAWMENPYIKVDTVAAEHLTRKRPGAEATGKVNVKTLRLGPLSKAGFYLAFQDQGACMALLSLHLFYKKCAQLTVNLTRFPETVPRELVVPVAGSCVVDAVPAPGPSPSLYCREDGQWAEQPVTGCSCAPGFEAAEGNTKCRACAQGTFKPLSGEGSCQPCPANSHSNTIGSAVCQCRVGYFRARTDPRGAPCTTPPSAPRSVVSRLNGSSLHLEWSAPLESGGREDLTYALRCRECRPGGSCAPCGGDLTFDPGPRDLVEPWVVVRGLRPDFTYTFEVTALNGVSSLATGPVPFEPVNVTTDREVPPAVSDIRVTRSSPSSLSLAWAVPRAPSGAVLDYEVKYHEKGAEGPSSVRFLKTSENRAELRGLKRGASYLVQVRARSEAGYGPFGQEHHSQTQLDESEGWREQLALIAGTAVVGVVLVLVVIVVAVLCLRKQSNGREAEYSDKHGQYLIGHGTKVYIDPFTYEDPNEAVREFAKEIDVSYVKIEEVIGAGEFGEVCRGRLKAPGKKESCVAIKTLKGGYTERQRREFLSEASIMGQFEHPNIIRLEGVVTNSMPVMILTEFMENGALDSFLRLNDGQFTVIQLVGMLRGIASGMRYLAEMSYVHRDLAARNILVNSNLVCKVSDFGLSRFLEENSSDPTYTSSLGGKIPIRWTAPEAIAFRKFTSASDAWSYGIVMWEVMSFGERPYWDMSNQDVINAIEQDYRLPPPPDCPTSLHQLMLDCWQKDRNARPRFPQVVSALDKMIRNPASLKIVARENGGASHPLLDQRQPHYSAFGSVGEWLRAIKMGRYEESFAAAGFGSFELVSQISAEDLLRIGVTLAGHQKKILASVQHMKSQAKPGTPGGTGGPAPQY

[5] = target: T3, Ephrin type-B receptor 4 (Homo sapiens); details: at 1 µM
[6] = target: Receptor tyrosine-protein kinase erbB-2 (Homo sapiens) (UniProt P04626); details: at 0.1 µM
Chain of Receptor tyrosine-protein kinase erbB-2 (Homo sapiens) (P04626 whole entry): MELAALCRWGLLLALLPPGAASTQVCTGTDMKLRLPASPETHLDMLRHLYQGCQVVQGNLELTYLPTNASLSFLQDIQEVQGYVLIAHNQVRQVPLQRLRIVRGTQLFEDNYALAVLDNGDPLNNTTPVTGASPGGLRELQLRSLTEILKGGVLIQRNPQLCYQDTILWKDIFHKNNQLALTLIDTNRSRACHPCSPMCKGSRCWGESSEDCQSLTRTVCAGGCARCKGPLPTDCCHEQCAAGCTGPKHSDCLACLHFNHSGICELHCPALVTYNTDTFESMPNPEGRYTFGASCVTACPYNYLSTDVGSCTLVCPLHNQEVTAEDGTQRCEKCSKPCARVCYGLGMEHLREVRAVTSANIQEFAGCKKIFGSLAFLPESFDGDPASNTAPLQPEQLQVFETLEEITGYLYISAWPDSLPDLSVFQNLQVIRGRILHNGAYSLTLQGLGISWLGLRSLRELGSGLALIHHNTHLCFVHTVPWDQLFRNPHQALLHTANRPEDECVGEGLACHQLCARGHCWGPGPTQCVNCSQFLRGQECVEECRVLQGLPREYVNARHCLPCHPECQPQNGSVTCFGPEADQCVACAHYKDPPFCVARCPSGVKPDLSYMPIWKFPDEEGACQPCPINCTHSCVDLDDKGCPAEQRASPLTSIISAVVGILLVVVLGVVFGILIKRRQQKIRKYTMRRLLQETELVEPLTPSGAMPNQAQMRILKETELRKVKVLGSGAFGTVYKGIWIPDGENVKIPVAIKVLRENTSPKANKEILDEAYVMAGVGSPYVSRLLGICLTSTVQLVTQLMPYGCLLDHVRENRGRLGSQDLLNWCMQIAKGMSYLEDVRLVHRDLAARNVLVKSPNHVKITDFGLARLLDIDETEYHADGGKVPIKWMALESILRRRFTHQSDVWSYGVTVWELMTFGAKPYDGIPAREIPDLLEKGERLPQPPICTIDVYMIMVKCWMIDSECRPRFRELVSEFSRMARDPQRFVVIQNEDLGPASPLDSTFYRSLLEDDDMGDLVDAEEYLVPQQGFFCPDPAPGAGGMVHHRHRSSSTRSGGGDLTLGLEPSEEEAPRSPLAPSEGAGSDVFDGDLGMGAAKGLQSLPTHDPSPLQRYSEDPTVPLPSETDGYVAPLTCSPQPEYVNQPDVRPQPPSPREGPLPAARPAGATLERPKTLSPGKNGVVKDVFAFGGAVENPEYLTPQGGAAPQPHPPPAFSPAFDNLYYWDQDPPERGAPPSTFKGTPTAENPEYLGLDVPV

[7] = target: Receptor tyrosine-protein kinase erbB-2 (Homo sapiens) (UniProt P04626); details: at 1 µM
[8] = target: Receptor tyrosine-protein kinase erbB-4 (Homo sapiens) (UniProt Q15303); details: at 0.1 µM
Chain of Receptor tyrosine-protein kinase erbB-4 (Homo sapiens) (Q15303 whole entry): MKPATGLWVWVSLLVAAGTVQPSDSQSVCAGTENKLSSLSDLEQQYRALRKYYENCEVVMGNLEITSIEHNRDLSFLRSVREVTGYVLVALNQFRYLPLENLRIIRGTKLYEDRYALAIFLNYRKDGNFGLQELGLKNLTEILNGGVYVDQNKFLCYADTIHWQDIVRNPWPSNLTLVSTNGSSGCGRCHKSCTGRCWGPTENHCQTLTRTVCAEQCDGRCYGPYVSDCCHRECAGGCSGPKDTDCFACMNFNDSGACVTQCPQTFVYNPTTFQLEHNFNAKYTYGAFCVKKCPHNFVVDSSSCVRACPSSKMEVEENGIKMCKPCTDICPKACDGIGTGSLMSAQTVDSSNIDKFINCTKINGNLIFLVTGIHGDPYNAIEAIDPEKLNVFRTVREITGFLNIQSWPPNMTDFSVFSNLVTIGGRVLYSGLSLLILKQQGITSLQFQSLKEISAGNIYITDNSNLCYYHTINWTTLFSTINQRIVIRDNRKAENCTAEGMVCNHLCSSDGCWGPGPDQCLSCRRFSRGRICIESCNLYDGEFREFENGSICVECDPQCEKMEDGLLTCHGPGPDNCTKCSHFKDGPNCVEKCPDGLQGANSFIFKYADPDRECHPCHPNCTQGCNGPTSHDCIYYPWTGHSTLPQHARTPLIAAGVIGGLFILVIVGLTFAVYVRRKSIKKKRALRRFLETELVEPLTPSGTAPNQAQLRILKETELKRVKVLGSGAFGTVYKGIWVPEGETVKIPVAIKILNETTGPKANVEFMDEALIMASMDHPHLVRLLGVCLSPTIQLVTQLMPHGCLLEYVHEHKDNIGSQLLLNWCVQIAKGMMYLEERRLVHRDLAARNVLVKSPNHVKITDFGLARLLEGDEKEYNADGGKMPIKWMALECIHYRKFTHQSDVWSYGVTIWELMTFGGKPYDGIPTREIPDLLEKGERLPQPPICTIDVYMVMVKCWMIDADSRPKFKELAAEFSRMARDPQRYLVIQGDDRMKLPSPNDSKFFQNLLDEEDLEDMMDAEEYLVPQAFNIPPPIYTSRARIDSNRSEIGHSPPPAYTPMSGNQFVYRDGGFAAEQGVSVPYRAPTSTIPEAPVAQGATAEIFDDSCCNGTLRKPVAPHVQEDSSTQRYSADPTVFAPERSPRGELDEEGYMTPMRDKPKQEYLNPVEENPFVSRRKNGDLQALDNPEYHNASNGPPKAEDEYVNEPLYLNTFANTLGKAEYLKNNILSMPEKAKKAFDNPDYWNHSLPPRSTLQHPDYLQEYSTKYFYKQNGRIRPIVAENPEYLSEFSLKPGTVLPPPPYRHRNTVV

[9] = target: Receptor tyrosine-protein kinase erbB-4 (Homo sapiens) (UniProt Q15303); details: at 1 µM
[10] = target: Tyrosine-protein kinase Fer (Homo sapiens) (UniProt P16591); details: at 0.1 µM
[11] = target: Tyrosine-protein kinase Fer (Homo sapiens) (UniProt P16591); details: at 1 µM
[12] = target: Tyrosine-protein kinase Fes/Fps (Homo sapiens) (UniProt P07332); details: at 0.1 µM
[13] = target: Tyrosine-protein kinase Fes/Fps (Homo sapiens) (UniProt P07332); details: at 1 µM
[14] = target: Fibroblast growth factor receptor 1 (Homo sapiens) (UniProt P11362); details: at 0.1 µM
[15] = target: Fibroblast growth factor receptor 1 (Homo sapiens) (UniProt P11362); details: at 1 µM
[16] = target: Fibroblast growth factor receptor 2 (Homo sapiens) (UniProt P21802); details: at 0.1 µM
Chain of Fibroblast growth factor receptor 2 (Homo sapiens) (P21802 22-821 limits assumed): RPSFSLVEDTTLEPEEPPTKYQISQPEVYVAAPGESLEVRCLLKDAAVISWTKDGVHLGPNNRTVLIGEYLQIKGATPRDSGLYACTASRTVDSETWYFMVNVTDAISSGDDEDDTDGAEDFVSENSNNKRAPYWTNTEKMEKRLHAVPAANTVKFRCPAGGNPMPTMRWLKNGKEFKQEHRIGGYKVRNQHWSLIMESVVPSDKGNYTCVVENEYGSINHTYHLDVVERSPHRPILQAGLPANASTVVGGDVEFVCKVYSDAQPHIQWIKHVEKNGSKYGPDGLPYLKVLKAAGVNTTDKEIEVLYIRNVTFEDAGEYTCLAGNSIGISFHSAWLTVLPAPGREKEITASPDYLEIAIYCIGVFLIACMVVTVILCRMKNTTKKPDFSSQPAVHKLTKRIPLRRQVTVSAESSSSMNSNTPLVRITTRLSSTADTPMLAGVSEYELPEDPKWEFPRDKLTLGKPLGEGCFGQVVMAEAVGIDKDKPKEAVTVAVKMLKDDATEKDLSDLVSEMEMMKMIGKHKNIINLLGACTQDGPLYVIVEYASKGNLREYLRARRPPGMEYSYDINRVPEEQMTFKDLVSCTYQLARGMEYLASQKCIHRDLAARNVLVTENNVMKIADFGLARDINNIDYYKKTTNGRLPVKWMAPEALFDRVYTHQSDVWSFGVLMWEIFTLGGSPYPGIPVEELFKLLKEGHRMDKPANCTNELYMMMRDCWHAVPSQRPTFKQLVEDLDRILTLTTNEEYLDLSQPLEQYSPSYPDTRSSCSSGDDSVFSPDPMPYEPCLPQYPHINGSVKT

[17] = target: Fibroblast growth factor receptor 2 (Homo sapiens) (UniProt P21802); details: at 1 µM
[18] = target: Fibroblast growth factor receptor 3 (Homo sapiens) (UniProt P22607); details: at 0.1 µM
Chain of Fibroblast growth factor receptor 3 (Homo sapiens) (P22607 23-806 limits assumed): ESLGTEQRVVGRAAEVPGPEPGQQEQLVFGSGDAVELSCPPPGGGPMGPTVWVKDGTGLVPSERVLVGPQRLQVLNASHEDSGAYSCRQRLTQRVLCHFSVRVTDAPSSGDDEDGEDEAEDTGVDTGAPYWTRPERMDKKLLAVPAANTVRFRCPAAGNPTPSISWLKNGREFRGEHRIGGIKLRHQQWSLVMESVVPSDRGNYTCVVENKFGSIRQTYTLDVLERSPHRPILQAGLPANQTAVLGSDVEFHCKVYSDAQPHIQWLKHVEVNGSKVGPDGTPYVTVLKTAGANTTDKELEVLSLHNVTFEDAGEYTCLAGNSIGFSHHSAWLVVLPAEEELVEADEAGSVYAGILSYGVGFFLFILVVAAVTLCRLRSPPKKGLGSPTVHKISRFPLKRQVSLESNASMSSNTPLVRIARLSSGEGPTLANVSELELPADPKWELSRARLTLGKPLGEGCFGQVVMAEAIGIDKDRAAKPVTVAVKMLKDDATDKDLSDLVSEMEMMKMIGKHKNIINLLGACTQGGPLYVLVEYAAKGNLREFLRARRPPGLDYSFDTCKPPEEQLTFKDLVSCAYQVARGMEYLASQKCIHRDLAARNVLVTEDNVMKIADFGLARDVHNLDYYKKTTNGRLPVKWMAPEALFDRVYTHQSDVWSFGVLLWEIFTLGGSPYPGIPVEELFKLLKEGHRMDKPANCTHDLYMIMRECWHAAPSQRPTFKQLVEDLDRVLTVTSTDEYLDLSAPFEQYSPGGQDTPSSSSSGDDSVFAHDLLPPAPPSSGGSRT

[19] = target: Fibroblast growth factor receptor 3 (Homo sapiens) (UniProt P22607); details: at 1 µM
[20] = target: Fibroblast growth factor receptor 4 (Homo sapiens) (UniProt P22455); details: at 0.1 µM;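 note: values are mean percent inhibition of FGFR4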
Chain of Fibroblast growth factor receptor 4 (Homo sapiens) (P22455 22-802 limits assumed): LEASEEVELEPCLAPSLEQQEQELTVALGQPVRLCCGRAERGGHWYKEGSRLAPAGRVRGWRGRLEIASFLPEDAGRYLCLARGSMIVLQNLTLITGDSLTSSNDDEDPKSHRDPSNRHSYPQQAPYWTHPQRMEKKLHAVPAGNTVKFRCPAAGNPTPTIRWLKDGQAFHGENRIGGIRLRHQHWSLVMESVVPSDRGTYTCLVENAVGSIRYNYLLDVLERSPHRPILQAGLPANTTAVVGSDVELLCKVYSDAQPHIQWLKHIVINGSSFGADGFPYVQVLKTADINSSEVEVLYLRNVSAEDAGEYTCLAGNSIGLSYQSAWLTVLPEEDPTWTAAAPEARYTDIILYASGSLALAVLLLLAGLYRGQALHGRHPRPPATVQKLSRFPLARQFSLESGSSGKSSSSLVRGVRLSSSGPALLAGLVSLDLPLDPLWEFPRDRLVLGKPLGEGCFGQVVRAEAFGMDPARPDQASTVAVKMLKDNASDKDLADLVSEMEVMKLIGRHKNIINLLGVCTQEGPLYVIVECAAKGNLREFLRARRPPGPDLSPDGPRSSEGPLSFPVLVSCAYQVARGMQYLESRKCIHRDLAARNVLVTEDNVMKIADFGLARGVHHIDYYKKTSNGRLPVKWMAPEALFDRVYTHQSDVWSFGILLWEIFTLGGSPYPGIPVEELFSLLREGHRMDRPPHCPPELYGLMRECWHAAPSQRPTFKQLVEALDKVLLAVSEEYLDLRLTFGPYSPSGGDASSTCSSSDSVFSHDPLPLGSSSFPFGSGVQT

SMILES | inhibition [1] [%] | inhibition [2] [%] | inhibition [3] [%] | inhibition [4] [%] | inhibition [5] [%] | inhibition [6] [%] | inhibition [7] [%] | inhibition [8] [%] | inhibition [9] [%] | inhibition [10] [%] | inhibition [11] [%] | inhibition [12] [%] | inhibition [13] [%] | inhibition [14] [%] | inhibition [15] [%] | inhibition [16] [%] | inhibition [17] [%] | inhibition [18] [%] | inhibition [19] [%] | inhibition [20] [%]
[O-][S+]1CCN(Cc2ccc(-c3ccc4ncnc(Nc5ccc(OCc6cccc(F)c6)c(Cl)c5)c4c3)o2)CC1 | 7.63 | 3.69 | 7.49 | 2.75 | 4.27 | 78.4 | 79.9 | 88.9 | 91.3 | 2.55 | 4.93 | 5 | 4.91 | 3.95 | 9.17 | 7.74 | 9.73 | 8.06 | 7.32 | 5.9
c1ccc(COc2ccc(Nc3ncnc4ccc(-c5ccco5)cc34)cc2)cc1 | 1.06 | 0.82 | 3.5 | -0.6 | 1.67 | -0.16 | 20 | 20.1 | 79.3 | 1.72 | 4.05 | 2.03 | 1.74 | -8.22 | -7.82 | 1.65 | 8.16 | 2.01 | 7.69 | 3.87
CCn1c(-c2nonc2N)nc2c(C#CC(C)(C)O)nc(OC[C@H](N)c3ccccc3)cc21 | 0.23 | 0.72 | 1.06 | 1.68 | 1.24 | 0.79 | 3.43 | 6.48 | 28.9 | 2.98 | 7.41 | 4.38 | 7.88 | 4.14 | 2.91 | 4.95 | 4.18 | 9.04 | 3.32 | 3.89
CCn1c(-c2nonc2N)nc2cnc(Oc3cccc(NC(=O)c4ccc(N(C)C)cc4)c3)cc21 | 7.72 | 4.18 | 3.26 | 0.67 | 0.71 | 1.13 | -0.18 | 8.23 | 9.63 | 1.16 | 2.5 | 0.77 | 1.31 | 3.11 | 0.12 | -0.14 | 3.9 | 2.5 | 3.54 | 1.51
N#Cc1c(NC(=O)c2ccc(F)cc2)sc2c1CCCC2 | 5.96 | 2.46 | 3.74 | -0.69 | 0.04 | -0.32 | -0.51 | 5.37 | 7.46 | 0.75 | 0.95 | 0.56 | 1.22 | 1.48 | 2.08 | 1.6 | 3.48 | 1.58 | 2.77 | 0.23
COc1cc(/C=N/Nc2ncnc3[nH]ncc23)ccc1O | 38.7 | 3.99 | 5.19 | 5.34 | 20.9 | 2.03 | 4.08 | 13.4 | 21.1 | 3.03 | 14.3 | 2.22 | 7.19 | 1.55 | 7.94 | 4.76 | 16.9 | 5.91 | 19 | -1.95
c1ccc(-c2nc3n(c2-c2ccc4c(c2)OCO4)CCC3)nc1 | 3.77 | 4.03 | -0.67 | 0.53 | 1.11 | 1.28 | -0.6 | 3.67 | 1.72 | 2.91 | 1.9 | 0.9 | -0.41 | 0.69 | 2.51 | -0.68 | 1.92 | 4.46 | 1.25 | -1.29
CN1CCC(n2cnc(-c3ccc(F)cc3)c2-c2ccnc(Nc3ccccc3)n2)CC1 | 44.1 | 4.66 | 2.3 | 3.77 | 12.6 | 5.05 | 15.9 | 10.6 | 27.2 | 1.86 | 4.62 | 2.34 | 3.11 | 1.2 | -0.76 | 2.32 | 4.35 | 4.39 | 0.24 | 0.09
Cc1ccc(O)cc1Nc1ccnc2cc(-c3ccccn3)ccc12 | 91.9 | 18.1 | 53.3 | 87.3 | 95.1 | 2.16 | 11.6 | 35.1 | 75.6 | 5.39 | 8.05 | 4.23 | 8.97 | 15.1 | 46.6 | 12.8 | 43.2 | 8.93 | 25.8 | 9.41
CCN1CCC(CC(=O)Nc2n[nH]c3nnc(-c4cccc(F)c4F)cc23)CC1 | 3.83 | 2.04 | 5.11 | -0.34 | 1.27 | 2.4 | 3.76 | 3.77 | 10.1 | -0.6 | 1.74 | 2.37 | 2.12 | 0.21 | 0.41 | 0.64 | 3.38 | -1.19 | 1.89 | 0.88
COc1cc(Nc2nccc(Nc3ccc4c(C)n[nH]c4c3)n2)cc(OC)c1OC | 65.5 | 2.52 | 0.24 | 11.2 | 54.8 | -1.05 | 0.32 | 11.9 | 27.6 | 6.42 | 36.1 | 3.05 | 10.6 | 5.2 | 24.8 | 7.33 | 39.8 | 8.22 | 30.5 | 2.39
COc1ccc(-c2oc3ncnc(N)c3c2-c2ccc(NC(=O)Nc3cc(C(F)(F)F)ccc3F)cc2)cc1 | 89.9 | 92.7 | 99.7 | 83.7 | 96.6 | 4.07 | 8.56 | 12.8 | 14.6 | 8.1 | 64.5 | 3.91 | 17.1 | 10.1 | 66 | 31.2 | 75.9 | 10 | 63.8 | 5.68
COc1ccc(-c2cc3c(N)ncnc3o2)cc1 | 4.07 | -1.39 | 0.05 | 0.49 | 0.16 | -0.84 | 0.38 | -1.91 | 1.85 | -0.15 | 1.69 | -0.35 | -0.8 | -5.35 |  | -1.74 | -4.78 | -0.11 | -2.94 | 2.88
